Here are results for eleven molecules from the supplement of paper PMC10127200.

The structures appear in SMILES notation. Counter-ions that a name gives are not always drawn.

The test has as its system DU145. Put plainly: Euclidean distance of Cell Painting phenotypic profile (signed KS, 77 features) to DMSO centroid (dimensionless distance); higher = stronger phenotypic change vs DMSO (phenoactivity). The note with it: 48 h; 5 or 10 uM (library dependent). An outline of the steps: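 Five cancer lines and a healthy fibroblast line received library compounds at 10 or 5 uM (library-dependent, 0.1% DMSO final) for 48 h. Stained cells were imaged confocally at 20X (9 fields/well). Harmony extracted 77 features, each scored as a signed Kolmogorov-Smirnov statistic against same-plate vehicle wells. Profiles were plate-position corrected, correlation-weighted and replicate-averaged at the top dose. Phenoactivity is the Euclidean distance from each profile to the median vehicle profile.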
In turn, `CN1c2ccccc2C(NCCCCCCC(=O)O)c2ccc(Cl)cc2S1(=O)=O` (stereo unspecified) [Tianeptine sodium] came in with an Euclidean distance of 0.767. `CC(C)=CCOc1c2occc2cc2ccc(=O)oc12` [Imperatorin] showed an Euclidean distance of 0.803.

In turn, `Cc1cccc(C)c1NC1=NCCCS1` [Xylazine] showed an Euclidean distance of 1.01.

As to `CC(C)NCC(O)c1ccccc1Cl` (stereo unspecified) [Clorprenaline HCl], the Euclidean distance is 0.599. As for `CCC1(c2cccc(O)c2)CCCCN(C)C1` (stereo unspecified) [Meptazinol HCl], the figure is 0.6; as for `C[C@@H]1CC[C@@]2(OC1)O[C@H]1C[C@H]3[C@@H]4CC=C5C[C@@H](O[C@@H]6O[C@H](CO)[C@@H](O[C@@H]7O[C@@H](C)[C@H](O)[C@@H](O)[C@H]7O)[C@H](O)[C@H]6O[C@@H]6O[C@@H](C)[C@H](O)[C@@H](O)[C@H]6O)CC[C@]5(C)[C@H]4CC[C@]3(C)[C@H]1[C@@H]2C` [Dioscin], 0.921; as for `COc1ccc(OC)c(C(O)C(C)N)c1` (stereo unspecified) [Methoxamine HCl], 1.03. Turning to `C#C[C@]1(OC(=O)CCCCCC)CC[C@H]2[C@@H]3CCC4=CC(=O)CC[C@@H]4[C@H]3CC[C@@]21C` [Norethisterone Enanthate], the Euclidean distance was determined as 3.85. As for `O=C1CCC[C@@H]2[C@H]3CCCN4CCC[C@@H](CN12)[C@@H]34` [(+)-Matrine], the figure is 0.902; as for `O=C(NCC1CCOCC1)c1cnc(Nc2ccc(Cl)cc2Cl)nc1C(F)(F)F`, 1.36; as for `CN1C[C@H](C(=O)N[C@]2(C)O[C@@]3(O)[C@@H]4CCCN4C(=O)[C@H](Cc4ccccc4)N3C2=O)C[C@@H]2c3cccc4[nH]cc(c34)C[C@H]21` [Dihydroergotamine Mesylate], 0.862.
